The source of these data is PubChem BioAssay (NCATS).

The nature of assay [1]: Primary qHTS for inhibitors of nuclear receptor binding SET domain protein 2 (NSD2) in an isogenic RCH-ACV NSD2 p.E1099K mutant (9B) (AID 1645876). Further: nearly all actives have a fitted effect of over 70% in size. Further: potency means the concentration at half of the fitted maximal effect.
The nature of assay [2]: Primary qHTS for inhibitors of nuclear receptor binding SET domain protein 2 (NSD2) in an RCH-ACV wild type WT cells (2C) (AID 1645877). Further: nearly all actives have a fitted effect of over 70% in size. Further: potency means the concentration at half of the fitted maximal effect. On the technique in general: In qHTS, concentration-response curves come from the screen itself.
Assay [3] addresses Rap guanine nucleotide exchange factor 3 (Homo sapiens) (UniProt O95398). Description: Confirmatory qHTS for antagonist of cAMP-regulated guanine nucleotide exchange factor 3 (EPAC1) (AID 1645880). Further: potency means the concentration at half of the fitted maximal effect; nearly all actives have a fitted effect of over 55% in size. The gist of the method: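 Released BODIPY-GDP fluoresces less than Rap1-bound BODIPY-GDP; the signal is followed at 480/540 nm at 5-min intervals over 30 min, after 5 min at room temperature. Reactions contain 100 nM EPAC1, 250 nM RAP1B-BODIPY-GDP and 50 uM GDP; results are normalized to ATA and DMSO.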

The target is the same in assay [4]. Description: Confirmatory qHTS for agonist of cAMP-regulated guanine nucleotide exchange factor 3 (EPAC1) (AID 1645881).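 Further: EPAC1 catalysed release of BODIPY-GDP from Rap1B seen as fluorescence loss; nearly all actives have a fitted effect of over 75% in size.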

Several values for one entry are separate records, joined by “and”; a condition that tells them apart may be missing. Identical values can stand only once. Inconclusive results are not listed. Activity calls are given as the source filed them. The call rests on the fitted dose curve; in most records, active means well fitted curve in the direction sought with a large enough effect; inconclusive means small, poorly fitted or top-dose-only effect, or another doubt; inactive means no such curve, though single readings can be large; an effect the other way counts as inactive or inconclusive.

Rap guanine nucleotide exchange factor 3 (Homo sapiens), sequence (O95398 whole entry, looked up): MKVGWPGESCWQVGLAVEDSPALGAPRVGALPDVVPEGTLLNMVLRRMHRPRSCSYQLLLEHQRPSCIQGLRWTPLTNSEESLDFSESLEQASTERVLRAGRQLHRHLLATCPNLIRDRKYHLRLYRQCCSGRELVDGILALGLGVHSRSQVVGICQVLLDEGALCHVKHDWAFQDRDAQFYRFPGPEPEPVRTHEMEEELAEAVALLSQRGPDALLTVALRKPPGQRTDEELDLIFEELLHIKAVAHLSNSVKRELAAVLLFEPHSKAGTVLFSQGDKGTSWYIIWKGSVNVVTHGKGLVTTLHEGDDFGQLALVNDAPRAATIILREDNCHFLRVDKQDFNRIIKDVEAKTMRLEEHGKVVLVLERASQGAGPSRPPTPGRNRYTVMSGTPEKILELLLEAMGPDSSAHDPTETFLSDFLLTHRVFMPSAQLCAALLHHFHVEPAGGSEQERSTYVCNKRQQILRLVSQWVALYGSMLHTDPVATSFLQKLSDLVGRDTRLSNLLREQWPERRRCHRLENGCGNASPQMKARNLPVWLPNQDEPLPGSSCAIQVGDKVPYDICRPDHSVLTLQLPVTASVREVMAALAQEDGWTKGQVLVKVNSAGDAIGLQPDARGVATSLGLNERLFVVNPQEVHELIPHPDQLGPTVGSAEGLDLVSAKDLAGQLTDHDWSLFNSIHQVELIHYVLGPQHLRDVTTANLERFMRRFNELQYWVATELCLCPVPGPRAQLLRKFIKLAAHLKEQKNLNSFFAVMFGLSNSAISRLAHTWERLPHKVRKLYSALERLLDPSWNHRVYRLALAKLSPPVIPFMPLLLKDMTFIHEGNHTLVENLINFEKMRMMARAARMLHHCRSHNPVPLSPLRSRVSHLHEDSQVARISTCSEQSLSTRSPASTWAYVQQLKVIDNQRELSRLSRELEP

For the molecule `COc1cc(/C=C2\CCCN([C@@H](C)c3ccc(F)cc3)C2=O)ccc1-n1cnc(C)c1`, the Potency was 11.5 µM (active) in assay [1] and 12.9 µM (active) in assay [2].

Regarding `C=C1C(=O)O[C@@H]2/C=C(\CO)CC/C=C(/C=O)C[C@H](O)[C@@H]12`, the Potency is 7.28 µM (active) in assay [1] and 4.09 µM (active) in assay [2].

With `CCC(CC)(NC(=O)C(C)C)C(=O)N[C@@H](CCCN=C(N)N)C(=O)NC1(C(=O)NC(c2ccc(F)cc2)c2ccc(F)cc2)CCCC1`, the Potency entry in assay [1] and in assay [2] was “inactive” throughout.

For `C=CC(=O)N1CCCN(c2cc(NCCC(=O)O)nc(-c3ccccn3)n2)CC1`, the Potency entry in assay [1] and in assay [2] was “inactive” each time.

For the molecule `CC(=O)OC1[C@H]2[C@@H](C[C@@H](C)[C@@H]3C=CC(=O)[C@@]13C)OC(=O)[C@@H]2C` (stereo partly specified), the figures for the Potency in assay [1] and in assay [2] were 10.3 µM (active) and 7.28 µM (active), respectively.

As to `CC(C)C[C@@H]1NC(=O)[C@@H](Cc2ccccc2)NC(=O)C(CCCCCC(=O)C2CO2)NC(=O)[C@@H]2CCCCN2C1=O` (stereo partly specified), the Potency is 0.0709 µM (active) in assay [1] and 0.0252 µM (active) in assay [2].

On to `CC(/C=C/C(=O)NO)=C\[C@@H](C)C(=O)c1ccc(N(C)C)cc1`, for which the Potency was 183 nM (active) and 1.05 µM (active) in assay [1]; 183 nM (active) and 934 nM (active) in assay [2].

Consider `COc1cc(O)c2c(c1)/C=C/C[C@H](O)[C@H](O)C(=O)/C=C\C[C@H](C)OC2=O`, for which the Potency in assay [1] is 2.06 µM (active) and 2.58 µM (active); in assay [2] it was 1.46 µM (active) and 1.83 µM (active).

On to `COC(=O)C[C@H]1[C@]2(C)C3=C(C)[C@H](c4ccoc4)C[C@H]3O[C@@H]2[C@H](O)C2[C@](C)(C(=O)OC)C=CC(=O)[C@@]21C` (stereo partly specified), for which the Potency result in assay [1] and in assay [2] was “inactive” in each case.

As to `NC(=O)c1cnc(N[C@@H]2CCCC[C@@H]2N)nc1Nc1cccc(-n2nccn2)c1`, the Potency in assay [1] and in assay [2] was 1.32 µM (active) throughout.

On to `C=C1C(OC2OC(CO)C(O)C(O)C2O)CC2C(C)(C)C(O)CCC2(C)C1CC/C(C)=C\COC(=O)CC(=O)O` (stereo unspecified), for which, in assay [2], the Potency is 4.83 µM (active).

As for `C=C1C(=O)O[C@@H]2[C@H]3C(C)=CC(=O)C3=C(C)[C@@H](OC(=O)/C(C)=C\C)[C@H](O)[C@@H]12`, in assay [2], the Potency is 3.58 µM (active).

`NC(=O)c1ccccc1Nc1ccnc(Nc2cccc(O)c2)n1`: the Potency in assay [1] is 0.742 µM (active); in assay [2] it was 0.833 µM (active).

Consider `C=C(C)C(=O)OC1CC(CO)CCC/C(CO)=C/C2OC(=O)C(=C)C21` (stereo unspecified), for which the Potency in assay [1] was 2.53 µM (active); in assay [2], 2.01 µM (active).

With `CN[C@@H]1[C@H](O[C@H]2[C@H](O[C@@H]3[C@@H](O)[C@H](O)[C@@H](N=C(N)N)[C@H](O)[C@H]3N=C(N)N)O[C@@H](C)[C@]2(O)CO)O[C@@H](CO)[C@H](O)[C@H]1O`, the Potency result in assay [1] and in assay [2] was “inactive” in each case.

As for `C=C1CC[C@@H]2[C@](C)(CO)[C@H](O)CC[C@@]2(C)[C@@H]1C/C=C1/C(=O)OCC1O` (stereo partly specified), the Potency in assay [1] was 14.5 µM (active); in assay [2], 7.28 µM (active).

On to `C=C1C(=O)O[C@@H]2/C=C(\C)CC/C=C(\C)CC[C@@H]12`, for which the Potency in assay [1] is 14.5 µM (active); in assay [2], 7.28 µM (active).

`O=C(NO)c1ccc(CC(=O)N(CCO)c2ccccc2)cc1`: the Potency was 16.3 µM (active) in assay [1] and 14.5 µM (active) in assay [2].

Regarding `C=C1C(=O)O[C@@H]2C(OC(=O)/C(C)=C\C)/C(C)=C\C(=O)/C=C(\C)C[C@H](O)[C@@H]12` (stereo partly specified), the Potency in assay [1] is 2.26 µM (active); in assay [2], 1.6 µM (active).

In the case of `C=C1C(=O)O[C@@H]2/C=C(/C)[C@@H](OC(C)=O)C/C=C(\C)C[C@@H](OC(=O)/C(=C/CO)CO)[C@@H]12`, the results for the Potency in assay [1] and in assay [2] were 7.09 µM (active) and 3.17 µM (active), respectively.

As to `C=C1C(=O)O[C@H]2C[C@@H](C)[C@@H]3CCC(=O)[C@@]3(C)C[C@H]12`, the Potency in assay [1] and in assay [2] was 3.65 µM (active) in each case.

Regarding `CC(=O)C=C=C1C(C)(C)CC(O)CC1(C)O[C@@H]1O[C@H](CO[C@H]2OC[C@](O)(CO)[C@H]2O)[C@@H](O)[C@H](O)[C@H]1O` (stereo partly specified), the Potency entry in assay [1] and in assay [2] was “inactive” throughout.

Consider `O=C(O)CSc1cc(NS(=O)(=O)c2ccc(Br)cc2)c2ccccc2c1O`, for which the Potency in assay [1] is 7.28 µM (active); in assay [2], 4.09 µM (active); in assay [3], 84.9 µM (active). Also, in assay [4], the call was inactive.

As for `C=C1C(=O)O[C@@H]2[C@H]1CC[C@H](C)[C@]1(CCC(=O)O1)C2(C)O` (stereo partly specified), the Potency in assay [1] is 20.5 µM (active); in assay [2], 14.5 µM (active).

Regarding `C/C1=C\[C@@H](C)C[C@@H](C)[C@@H](Cc2cnco2)OC(=O)/C(C)=C/[C@@H](C)C[C@@H](C)[C@@H](Cc2cnco2)OC1=O`, the Potency was 1.78 µM (active) in assay [1] and 3.17 µM (active) in assay [2].

As to `CCn1nc(C2CCN(C(=O)CCO)CC2)nc1-c1cnc(N)c(-c2nnc(C(C)(C)C)o2)n1`, the Potency in assay [1] was 164 nM (active) and 296 nM (active); in assay [2], 64.9 nM (active) and 263 nM (active).

As for `COc1c(CCC(=O)O)cccc1O[C@@H]1O[C@H](CO)[C@@H](O)[C@H](O)[C@H]1O`, the Potency entry in assay [1] and in assay [2] was “inactive” each time.

`Fc1ccc2[nH]ccc2c1-c1nc(N2CCOCC2)c2sc(CN3CCN(CC4CC4)CC3)cc2n1`: the Potency in assay [1] is 205 nM (active) and 3.72 µM (active); in assay [2], 365 nM (active) and 833 nM (active).
